# Measurements as given in PubChem BioAssay AID1851 (National Center for Advancing Translational Sciences (NCATS), 2009).
# In all, about 16,000 compounds went through this assay and about 4,000 (25%) were called active. Roughly 26% stayed inconclusive and do not appear here. A selection follows. Values without a mark were called inactive. Calls follow the shape of the dose curve; as a rule, active = well fitted curve in the direction sought with a large enough effect; inconclusive = small, poorly fitted or top-dose-only effect, or effect the other way; inactive = no such curve, though single readings can be large or run the other way.
# Molecular target: Cytochrome P450 2C9 (Homo sapiens) (UniProt P11712)
# Assay: Cytochrome panel assay with activity outcomes
# Settings: recombinant CYP, pro-luciferin dealkylation, luminescence, p450-cyp2c9; series mostly up to 57.1 µM
# % is scaled to controls: 0 for no effect and ±100 for the full control effect.
# Cytochrome P450 2C9 (Homo sapiens), sequence (P11712 whole entry, looked up): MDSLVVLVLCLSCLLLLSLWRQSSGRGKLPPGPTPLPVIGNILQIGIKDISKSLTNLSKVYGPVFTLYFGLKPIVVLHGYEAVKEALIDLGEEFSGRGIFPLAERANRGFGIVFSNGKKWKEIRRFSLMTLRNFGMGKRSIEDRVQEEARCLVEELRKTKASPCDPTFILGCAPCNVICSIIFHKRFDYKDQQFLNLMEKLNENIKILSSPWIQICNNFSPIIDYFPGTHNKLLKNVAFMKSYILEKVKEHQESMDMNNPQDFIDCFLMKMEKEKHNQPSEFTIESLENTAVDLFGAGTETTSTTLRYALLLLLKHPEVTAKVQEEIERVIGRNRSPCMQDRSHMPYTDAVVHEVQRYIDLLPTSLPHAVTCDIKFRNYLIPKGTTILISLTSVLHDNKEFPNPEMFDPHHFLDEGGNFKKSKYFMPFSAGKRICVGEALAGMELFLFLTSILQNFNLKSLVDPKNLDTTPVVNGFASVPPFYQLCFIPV
Compound,AC50,"activity, negative = inhibition"
CCn1c(SCC(=O)Nc2sc3c(c2C(N)=O)CCC(C)C3)nnc1-c1ccco1 (centres undefined),3.16 µM (active),–
CCc1nnc(NC(=O)CSc2ncnc3c2cnn3-c2ccc(OC)cc2)s1,inactive,–
CC(C)[C@@H]1[C@H]2CC[C@H](C2)[C@H]1N,inactive,–
CN(C)C(=O)c1ccc(-c2cncnc2N2CCNCC2)cc1,–,7.11% [at 2.29 µM]
COc1ccc2[nH]cc(CCNc3ncnc4ccc(-c5ccccc5OC)cc34)c2c1,0.251 µM (active),–
CCOC(=O)c1cnc(-c2ccccc2)nc1Oc1cccc(Cl)c1,11.2 µM (active),–
Cc1ccc(S(=O)(=O)Oc2cc(N)c3c(n2)CCC3)cc1,–,20.5% [at 11.4 µM]
N#Cc1ccc(C(c2nnnn2Cc2ccccc2)N2CCCC2)cc1 (centres undefined),inactive,–
CO[C@@H]1COC(=O)C/C=C\[C@@H](C)[C@@H]2C=C[C@H](O)[C@@H](COC(=O)CCC[C@H]1C)O2,–,-8.54% [at 11.4 µM]
C#CCCCO/N=C1/C[C@@H](O)[C@@H](O)[C@@H]2[C@@H]3C(=O)N(C[C@@H]4CCCO4)C(=O)[C@H]3CC[C@H]12,–,-17.1% [at 11.4 µM]
Cc1nn(-c2ccccc2)c2c1C(=O)N(Cc1ccccc1)C(=O)C(C)(C)C2,17.8 µM (active),–
CCOC(=O)c1oc2ccccc2c1NC(=O)c1ccc(S(=O)(=O)N(C)C)cc1,0.562 µM (active),–
COc1ccc(NC(=O)N2CC3(CCN(S(=O)(=O)c4ccccc4)CC3)C2)cc1,inactive,–
CNC(C)c1cc(OC)ccc1OC (centres undefined),inactive,–
C/C(=N\NC(=O)c1ccccc1C)c1ccc(NC(=O)c2cccs2)cc1,14.1 µM (active),–
CC(=O)N1CCC2(CCCN(c3cccc(-c4ccccc4)c3)C2)CC1,12.6 µM (active),–
Clc1ccc(-c2noc(CN3CCCCC3)n2)cc1,–,-0.0394% [at 11.4 µM]
c1cncc(-c2nc(N3CCNCC3)c3ccccc3n2)c1,–,-1.35% [at 2.29 µM]
CC(C)(C[C@@]1(C)NC(=O)NC1=O)OCc1ccccc1,–,9.56% [at 11.4 µM]
Cn1c(=O)n2n(c1=O)[C@H]1[C@H](O)[C@H]3O[C@@H]3/C(=N/OC[C@@H](O)COCc3ccco3)[C@@H]1CC2,–,-4.5% [at 11.4 µM]

Compound,AC50,"activity, negative = inhibition"
CN(Cc1ccco1)c1ncnc2ccc(-c3ccoc3)cc12,–,-10.5% [at 2.29 µM]
O=C(O)[C@H]1CCCNC1,inactive,–
Cc1ccc(-c2csc3ncnc(NCCN4CCOCC4)c23)cc1,14.1 µM (active),–
COc1ccc(CSc2nnnn2C)cc1[N+](=O)[O-],inactive,–
NCCc1ccn[nH]1,–,9.32% [at 25.6 µM]
COc1ccc(-n2c(=O)c(-c3ccccc3)nc3cncnc32)cc1,inactive,–
C/C(=N\n1nnnc1Nc1ccccc1)c1ccc(N)cc1,11.2 µM (active),–
N#C/C(=C\c1ccc(O)c(O)c1)C(=O)NCCc1ccccc1,inactive,–
O=C(O)CCCc1ccc2ccccc2c1,–,-4.57% [at 11.4 µM]
CN[C@]1(C)[C@H]2CC[C@@H](C2)C1(C)C,–,-5.41% [at 25.6 µM]
COc1cccc(-c2cncnc2NCCN2CCOCC2)c1,–,1.81% [at 2.29 µM]
COC(=O)c1ccc(NC(=S)N2CCN(Cc3cccc(C)c3)CC2)cc1,25.1 µM (active),–
O=C1[C@H]2[C@H]3[C@H](O)[C@H](O)C/C(=N/OCc4ccccc4)[C@H]3CC[C@@H]2C(=O)N1C[C@@H]1CCCO1,–,-4.81% [at 11.4 µM]
C[N+]1(C)CCc2cc3c(cc2[C@@H]1[C@@H]1C(=O)Oc2c1ccc1c2OCO1)OCO3,inactive,–
C/C(CCN1CCc2nc(-c3ccccc3)c(-c3ccccc3)cc2C1)=N\O[C@@H](C)CN1CCCCc2nc(C)c(C)cc21,–,2.2% [at 11.4 µM]
CNc1nc(-c2ccoc2)nc2ccccc12,–,13% [at 2.29 µM]
c1cncc(-c2cncnc2NCc2cccs2)c1,–,-1.39% [at 2.29 µM]
O=C(O)C1=CCCNC1,inactive,–
N#Cc1cccc(-c2cncnc2-n2ccnc2)c1,–,12.2% [at 2.29 µM]
CCOC(=O)CSc1nnc(CSc2nc3sc4c(c3c(=O)[nH]2)CCCC4)n1-c1ccccc1,5.01 µM (active),–

Compound,AC50,"activity, negative = inhibition"
C[C@@H](C(=O)NCc1cccc2ccccc12)[C@H]1C[C@]1(C)[C@H](NC(=O)OCc1ccccc1)c1ccccc1,3.16 µM (active),–
CC1Cc2ccccc2N1Cc1nc2cc(C(F)(F)F)ccc2c(=O)[nH]1 (centres undefined),5.01 µM (active),–
CC(C)=CCC/C(C)=C/CO/N=C1/C[C@@H](O)[C@@H](O)[C@@H]2[C@@H]3C(=O)N(C4CCCCC4)C(=O)[C@H]3CC[C@@H]12,–,-8.91% [at 11.4 µM]
CN(C)c1ncnc2ccc(-c3ccoc3)cc12,–,-6.22% [at 2.29 µM]
COc1cccc(Nc2ncc3nc(-c4cccs4)c(=O)n(-c4ccccc4)c3n2)c1,inactive,–
O=C(NCCc1ccccc1)N1c2ccccc2Sc2ccccc21,12.6 µM (active),–
CO[C@H]1COC(=O)CCC[C@@H](C)[C@H](OC)COC(=O)[C@H]2CCCN2C(=O)C/C=C\[C@@H]1C,–,5.44% [at 11.4 µM]
CCOC(=O)C(NC(C)=O)C(OC(C)=O)c1cccc(N(CCO)CCO)c1 (centres undefined),inactive,–
COc1ccccc1CNc1ncnc2ccc(-c3ccccc3CN(C)C)cc12,–,-2.92% [at 2.29 µM]
CCNc1ncc2nc(-c3cccs3)c(=O)n(Cc3cccc(OC)c3)c2n1,inactive,–
Cc1cc(N2CCOCC2)nc(SCc2ccc(Cl)cc2Cl)n1,7.94 µM (active),–
CCc1cc2c(=O)n(-c3ccccc3)c(=S)[nH]c2s1,14.1 µM (active),–
COCC(C)n1c(C)cc(C(=O)CSc2nnc(Nc3ccccc3F)s2)c1C (centres undefined),11.2 µM (active),–
COC(=O)c1ccccc1NC(=O)c1cc2nc(C3CC3)cc(C(F)(F)F)n2n1,3.55 µM (active),–
Cc1ccc(NC(=O)CCc2ccc(S(=O)(=O)NC3CCCCC3)cc2)cc1,3.98 µM (active),–
O=C(CNC(=O)/C(=C\c1ccccc1)NC(=O)c1ccc(Br)cc1)OCc1ccccc1,3.55 µM (active),–
C/C=C\C1=C(CO)C(=O)C2O[C@]2(CC=C(C)C)C1=O (some centres undefined),–,9.54% [at 11.4 µM]
O=S1(=O)C=C(SCc2cccc(Cl)c2)Nc2ccccc21,1.58 µM (active),–
C[N+](C)(CCCOc1ccccc1)c1ccccc1,–,-28.1% [at 25.6 µM]
